Assay results published in PubChem BioAssay AID1220 (Sanford-Burnham Center for Chemical Genomics, 2008).
About 1,300 (0.68%) of roughly 190,000 compounds were called active. No stated cut-off is given here; in the data, active means inhibition above about 50%; inactive means the rest. The sample as a whole holds a higher share of actives than the screen did.

These compounds were tested against Mannose-6-phosphate isomerase (Homo sapiens) (UniProt P34949) (assay: MPI inhibition at elevated mannose 6-phosphate – biochemical, fluorescence intensity, high mannose 6-phosphate, primary screen (AID 1220)). Details: recombinant PMI enzyme, coupled fluorescence intensity; at 20 µM; active compounds read high.
Mannose-6-phosphate isomerase (Homo sapiens), sequence (P34949 whole entry, looked up): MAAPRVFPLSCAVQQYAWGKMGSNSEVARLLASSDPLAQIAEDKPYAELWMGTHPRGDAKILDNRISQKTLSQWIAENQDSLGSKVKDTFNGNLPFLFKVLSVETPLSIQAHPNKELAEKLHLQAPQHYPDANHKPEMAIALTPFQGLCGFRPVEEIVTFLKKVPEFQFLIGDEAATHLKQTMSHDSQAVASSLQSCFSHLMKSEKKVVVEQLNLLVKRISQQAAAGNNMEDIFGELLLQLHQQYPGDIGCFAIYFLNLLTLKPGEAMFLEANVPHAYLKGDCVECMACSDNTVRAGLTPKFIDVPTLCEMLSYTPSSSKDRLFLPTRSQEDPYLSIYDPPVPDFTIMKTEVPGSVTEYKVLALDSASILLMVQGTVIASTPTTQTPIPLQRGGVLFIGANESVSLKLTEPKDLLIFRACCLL

inhibition, active:
O=C1C2C3C=CC(C3)C2C(=O)N1CNc1ccc(O)cc1 (stereo not given) 58.4%, Cc1ccc(C(NC(=O)C(C)C)c2cc([N+](=O)[O-])c3cccnc3c2O)cc1 (stereo not given) 53.9%, COCCN=C1NN=C(c2cc(C)n(CC3CCCO3)c2C)CS1 (stereo not given) 54.9%, Cc1ccc2c(Cl)cc(Cl)c(OCC(=O)N3CCCC3)c2n1 54.6%

inhibition, inactive:
O=C(CCC(=O)N/N=C/c1cc(Cl)cc(Cl)c1O)NCc1ccccc1 17.9%, O=C(CCN1C(=O)C2C3C=CC(C4CC34)C2C1=O)Oc1ccccc1 (stereo not given) -3.5%, Cn1c(=O)[nH]c(=O)c2c1nc(SCCN1CCOCC1)n2Cc1ccccc1 6.9%, CCOC(=O)Cc1csc(NC(=O)c2cc(=O)c3ccccc3o2)n1 -6.1%, CCc1ccc2c(c1)CCCN2C(=O)c1ccccc1C(=O)O -10%, O=C(N/N=C\c1cccc([N+](=O)[O-])c1O)C1COc2ccccc2O1 (stereo not given) -15.4%, CC1(C)CC(=O)C(C2c3ccccc3S(=O)(=O)c3ccccc32)C(=O)C1 -5.8%, Cc1ccc(NC(=O)CCNC(=O)c2ccco2)cc1F -1.2%, Nc1c(C(=O)Nc2ccccc2)sc2nc(-c3ccco3)ccc12 15.1%, COc1ccc(/C=C(\C#N)C(=O)NCCc2ccccc2)cc1OCc1ccccc1 -4.6%, Cc1ccccc1CN(C)CC(=O)Nc1c(C)cccc1C(C)C 0.5%, Oc1ccccc1CNc1cccc2cccnc12 45.3%, CN(C)N1C(N)=C(C#N)C(c2cccnc2)C2=C1CC(C)(C)CC2=O (stereo not given) 8.6%, COCCSc1nnc(NC(=O)C2CCCCC2)s1 -1.4%, Cc1cc(=O)oc2c(CN(CC(C)C)CC(C)C)c(O)ccc12 -3.3%, CC(C)NC1=C(Cl)C(=O)c2ccccc2C1=O -32%, O=C(Nc1ccccc1)C1=C[C@H](c2ccc(Br)cc2)C[C@H](OCc2ccc(CO)cc2)O1 13.9%, COc1cc(/C=C2\SC(c3ccc(C)cc3)=NC2=O)ccc1O 9.3%, CC1(c2ccccc2)CC2CC(c3ccccc3)N1O2 (stereo not given) -7.9%, Cc1noc(C)c1C(=O)Nc1sc2c(c1C(N)=O)CCC2 0.1%, CC(NC(=O)C1CCCN(S(=O)(=O)c2cnc[nH]2)C1)c1ccccc1 (stereo not given) -0.1%, Cc1ccsc1/C=C/c1ccc2cccc(O)c2n1 -8.2%, Cc1ccc(S(=O)(=O)Cn2nnnc2C(C)N2CCN(C(=O)c3ccco3)CC2)cc1 (stereo not given) 11.7%, Cc1nn2cnc3sc4c(c3c2nc1=O)CCCC4 1.4%, O=C(CN1C(=O)C2C3C=CC(C4CC34)C2C1=O)NCc1ccco1 (stereo not given) 13%, O=C(Nc1ccc([N+](=O)[O-])cc1)C1C(c2ccccc2)=C1c1ccccc1 1.6%
